Reference: PubChem BioAssay (EPA / NIEHS)
Results filed as inconclusive are left out. Activity calls are given as the source filed them. The calls were made as follows, unless noted: active = hit-call score of the fitted dose curve at least 0.9, where 1 is the maximum; inactive = score below 0.9.

What was measured:
[1] = test system: SERPINA7 (gene 6906); test: CCTE_GLTED_hTBG: CCTE's human Thyroxine-binding Globulin (TBG) Inhibition Assay, Great Lakes Toxicology and Ecology Division (GLTED) Lab (AID 2284343; active = hit-call score of the fitted dose curve at least 0.9, where 1 is the maximum;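 also: active chemicals lower fluorescence versus DMSO baseline by displacing probe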)
Procedure, shortened: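 Measures how far test chemicals displace ANSA bound to purified human TBG. The read-out is fluorescence at 380 nm excitation and 475 nm emission, taken after 2 h of incubation.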

[2] = CCTE_Padilla_ZF_Score.General: CCTE's 144 Hour Post-fertilization zebrafish Assay Score for General Malformation, Padilla Lab (AID 2284411)
Procedure, shortened: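 Wild-type zebrafish embryos were plated singly at 6-8 hpf in 10% Hanks' and exposed in sealed wells at 26C until rinsed on 5 dpf. At 6 dpf two blinded assessors scored mortality, hatching and malformations by stereomicroscopy; gain-of-signal versus DMSO.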

[3] = CCTE_Padilla_ZF_Score.Craniofacial: CCTE's 144 Hour Post-fertilization zebrafish Assay Score for Craniofacial Malformation, Padilla Lab (AID 2284405)
Procedure, shortened: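 Wild-type zebrafish embryos (with chorions), one per well in 10% Hanks', were dosed at 6–8 hpf in sealed plates and kept at 26C. They were rinsed at 5 dpf. At 6 dpf two blinded assessors scored craniofacial malformations by brightfield stereomicroscopy.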

[4] = CCTE_Padilla_ZF_Score.Edema: CCTE's 144 Hour Post-fertilization zebrafish Assay Score for Edema Malformation, Padilla Lab (AID 2284406)
Procedure, shortened: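 Wild-type zebrafish embryos, one per well in Hanks' solution, dosed at 6-8 hpf, sealed and reared at 26C on a 14:10 h cycle; rinsed on 5 dpf. At 6 dpf, blinded assessors scored edema by stereomicroscopy.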

[5] = CCTE_Padilla_ZF_Score.Spine: CCTE's 144 Hour Post-fertilization zebrafish Assay Score for Spine Malformation, Padilla Lab (AID 2284407)
Procedure, shortened: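 Wild-type zebrafish embryos, one per well in Hanks' solution, dosed at 6–8 hpf in sealed plates at 26C, 14:10 h light:dark; rinsed at 5 dpf. Two blinded assessors scored spinal defects by stereomicroscopy at 6 dpf; fitted versus DMSO.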

[6] = CCTE_Padilla_ZF_Score.Swim_bladder: CCTE's 144 Hour Post-fertilization zebrafish Assay Score for Swim Bladder Malformation, Padilla Lab (AID 2284408)
Procedure, shortened: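 Wild-type zebrafish embryos, one per well in 10% Hanks', dosed at 6–8 hpf, sealed, reared at 26C and rinsed at 5 dpf. Blinded assessors scored uninflated swim bladder by stereomicroscopy at 6 dpf, relative to DMSO.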

[7] = CCTE_Padilla_ZF_Score.Position: CCTE's 144 Hour Post-fertilization zebrafish Assay Score for Position, Padilla Lab (AID 2284409)
Procedure, shortened: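 Wild-type zebrafish embryos (with chorions) exposed singly from 6–8 hpf in sealed wells of Hanks' solution at 26C, rinsed at 5 dpf. At 6 dpf, blinded assessors scored abnormal water-column position by brightfield stereomicroscopy, relative to DMSO.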

[8] = CCTE_Padilla_ZF_Score.Living: CCTE's 144 Hour Post-fertilization zebrafish Assay Score for Viability, Padilla Lab (AID 2284410);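 also: larval death at 6 dpf judged by absent heartbeat or coagulation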
Procedure, shortened: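 Wild-type zebrafish embryos were exposed singly from 6–8 hpf in sealed wells of Hanks' solution at 26C, then rinsed at 5 dpf. At 6 dpf, blinded assessors scored mortality (no heartbeat or coagulation) by stereomicroscopy, fitted against DMSO.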

[9] = CCTE_Padilla_ZF_Score.Tail: CCTE's 144 Hour Post-fertilization zebrafish Assay Score for Tail Malformation, Padilla Lab (AID 2284414)
Procedure, shortened: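 Wild-type zebrafish embryos, one per well in 200 uL 10% Hanks', dosed at 6-8 hpf, sealed, and kept at 26 C on a 14:10 h light cycle. Chemical was rinsed out at 5 dpf. Blinded brightfield scoring of tail defects followed at 6 dpf.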

[10] = CCTE_Padilla_ZF_Score.Blood_pooling: CCTE's 144 Hour Post-fertilization zebrafish Assay Score for Blood Pooling, Padilla Lab (AID 2284415)
Procedure, shortened: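 Wild-type outbred zebrafish embryos, one per well in 10% Hanks', exposed from 6–8 hpf in sealed plates at 26C on 14:10 h light:dark, rinsed at 5 dpf. Blinded stereomicroscope scoring of blood pooling at 6 dpf; gain-of-signal versus DMSO.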

[11] = CCTE_Padilla_ZF_Score.Any: CCTE's 144 Hour Post-fertilization zebrafish Assay Score for Any Mortality or Malformation, Padilla Lab (AID 2284416)
Procedure, shortened: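 Wild-type zebrafish embryos with chorions, one per well in 10% Hanks' from 6–8 hpf, dosed in sealed plates at 26 C, 14:10 h light:dark; rinsed at 5 dpf; blinded scoring at 6 dpf for death or malformation, versus DMSO.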

[12] = IUF_NPC1_cytotoxicity_72hr: Cytotoxicity Assessment at 72 hours in the Leibniz Research Institute for Environmental Medicine (IUF) Neural Progenitor Cell Proliferation Assay (NPC1) (AID 2284332; active = hit-call score of the fitted dose curve at least 0.9, where 1 is the maximum;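 also: rising LDH signal means more cytotoxicity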)
Procedure, shortened: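 hNPC spheres (fetal brain, gestational week 16-19) grown under proliferative EGF/FGF conditions, pH 7.2-7.6, were treated continuously for 72 h. Cytotoxicity came from LDH-coupled resazurin fluorescence in each well's supernatant.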

[13] = CCTE_Mundy_HCI_iCellGluta_NOG_NeuronCount: CCTE's Neurite Outgrowth Assay in iCellGluta cells for Neuron Count, Mundy Lab (AID 2284340; active = hit-call score of the fitted dose curve at least 0.9, where 1 is the maximum;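 also: cells fixed about 48 h after compound addition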)
Procedure, shortened: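 Neuron count read by automated high-content imaging of Hoechst 33342 and betaIII-tubulin/Alexa Fluor-488 labelling in human iPSC glutamatergic neurons. Activity fitted relative to DMSO.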

[14] = CCTE_Mundy_HCI_iCellGluta_NOG_NeuriteCount: CCTE's Neurite Outgrowth Assay in iCellGluta cells for Neurite Count, Mundy Lab (AID 2284342; active = hit-call score of the fitted dose curve at least 0.9, where 1 is the maximum;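 also: chemical exposure about 48 hours starting 2 hours after plating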)
[15] = test system: SRY-box transcription factor 2 (SOX2) Protein Expression, Deisenroth Lab, SOX2 (gene 6657); test: CCTE_Deisenroth_DEVTOX-GLR_legacy_Sox2: (Legacy) CCTE's DevTox GLR-Endo Assay Evaluation of SRY-box transcription factor 2 (SOX2) Protein Expression, Deisenroth Lab (AID 2284346)
Procedure, shortened: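 RUES2-GLR human pluripotent cells were differentiated for 48 h with two chemical doses 24 h apart, over 1 nM-200 uM. Sox2+ cells were those above 5x BMAD of the endoderm-control median; percent Sox2+ minus the 0.2% DMSO median was used, from n=4 replicates.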

[16] = test system: SRY-box transcription factor 2 (SOX2) Protein Expression, Deisenroth Lab, SOX2 (gene 6657); test: CCTE_Deisenroth_DEVTOX-GLR_Endo_SOX2: CCTE's DevTox GLR-Endo Assay Evaluation of SRY-box transcription factor 2 (SOX2) Protein Expression, Deisenroth Lab (AID 2284412; active = hit-call score of the fitted dose curve at least 0.9, where 1 is the maximum)
Procedure, shortened: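 RUES2-GLR human pluripotent cells were seeded 24 h, then differentiated 48 h with two chemical exposures 24 h apart. Cells were fixed, nuclei stained and imaged by high-content microscopy. Endpoint is %SOX2+ cells over cell count, minus 0.2% DMSO control; 10-point series 1 nM–200 uM.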

[17] = test system: SRY-box transcription factor 17 (SOX17) Protein Expression, Deisenroth Lab, SOX17 (gene 64321); test: CCTE_Deisenroth_DEVTOX-GLR_Endo_SOX17: CCTE's DevTox GLR-Endo Assay Evaluation of SRY-box transcription factor 17 (SOX17) Protein Expression, Deisenroth Lab (AID 2284413)
Procedure, shortened: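 RUES2-GLR human pluripotent cells were differentiated toward endoderm for 48 h and received two compound doses 24 h apart (1 nM - 200 uM, 10 points). High-content imaging of fixed cells gave the percent SOX17+ cells per cell count, expressed as percent change versus 0.2% DMSO.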

[18] = CCTE_Deisenroth_DEVTOX-GLR_Endo_CellCount: Viability Assessment in CCTE's DevTox GLR-Endo Assay, Deisenroth Lab (AID 2284420)
Procedure, shortened: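 RUES2-GLR human pluripotent cells seeded 24 h, then differentiated 48 h with two chemical exposures at 24 h intervals (10-point, 1 nM - 200 uM). Fixed, nuclear-stained, imaged; nuclei counts give % change in cell count versus 0.2% DMSO.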

## CCCCCCCCCCCCOCCOS(=O)(=O)O
[1]
  AC50: 50 µM (active)

## O=S(=O)(O)c1cc(S(=O)(=O)O)c2c(N=Nc3ccccc3)c(O)ccc2c1
[1]
  AC50: 33.9 µM (active)

## CCOC(=O)CCCCCCCCC(=O)OCC
[2]
  outcome: inactive

## CCCCCCCCOC(=O)c1ccc(O)cc1
[1]
  AC50: 7.24 µM (active)

## CCCCCCOc1ccc(O)cc1
[1]
  AC50: 33.7 µM (active)

## O=S(=O)(O)C(F)(F)C(F)(F)OC(F)(F)C(F)(F)F
[3]
  outcome: inactive
[4]
  outcome: inactive
[5]
  outcome: inactive
[6]
  outcome: inactive
[7]
  outcome: inactive
[8]
  outcome: inactive
[2]
  outcome: inactive
[9]
  outcome: inactive
[10]
  outcome: inactive
[11]
  outcome: inactive

## N[C@@H](CCC(=O)O)C(=O)O
[12]
  outcome: inactive
[13]
  outcome: inactive
[14]
  outcome: inactive

## CCCCC(CC)COC(=O)COc1ccc(Cl)cc1C (stereo not given)
[12]
  outcome: inactive
[13]
  AC50: 39 µM (active)
[14]
  AC50: 32.2 µM (active)

## CC(C)Cc1ccc(C(C)C(=O)O)cc1 (stereo not given)
[12]
  outcome: inactive
[13]
  outcome: inactive
[14]
  outcome: inactive
[15]
  outcome: inactive
[16]
  outcome: inactive
[17]
  outcome: inactive
[18]
  outcome: inactive

## CC(=O)CCC=C(C)CCC=C(C)C
[2]
  outcome: inactive

## CCCCCCCCCC(=O)OCC
[2]
  outcome: inactive

## CCC(=O)OC/C=C(\C)CCC=C(C)C
[2]
  AC50: 27.3 µM (active)

## CC1=CC(C)C(C=O)C(C)C1 (stereo not given) (tested in a mixture with another compound)
[2]
  outcome: inactive

## CCCCCCCCCCCCS
[2]
  outcome: inactive

## N#CCCNCCC#N
[13]
  outcome: inactive
[14]
  outcome: inactive

## C=C(C)C(=O)OCCC(F)(F)C(F)(F)C(F)(F)C(F)(F)C(F)(F)C(F)(F)C(F)(F)C(F)(F)F
[3]
  outcome: inactive
[4]
  outcome: inactive
[5]
  outcome: inactive
[6]
  outcome: inactive
[7]
  outcome: inactive
[8]
  outcome: inactive
[2]
  outcome: inactive
[9]
  outcome: inactive
[10]
  outcome: inactive
[11]
  outcome: inactive
